In PubChem BioAssay (NCI) one finds growth data, which are given here for eight compounds.

Test in all cases: NCI-60 one-dose screen, 48 h (100 = growth as untreated, 0 = no growth, -100 = all killed)
Conditions in all cases: 10 µM unless noted

For assay [1], the system named is SK-MEL-2 melanoma.
In assay [2] the test system is EKVX NSCLC.
Assay [3] concerns SN12C renal.
For assay [4], the system named is UO-31 renal.
The test system of assay [5] is TK-10 renal.
The test system of assay [6] is ACHN renal.
In assay [7] the test system is CAKI-1 renal.
Assay [8] relates to A498 renal.
The subject of assay [9] is CCRF-CEM leukemia.
Assay [10] has as its system MOLT-4 leukemia.
The test system of assay [11] is SR leukemia.
Assay [12] deals with RPMI-8226 leukemia.
The test system of assay [13] is OVCAR-8 ovarian.
Assay [14] deals with OVCAR-5 ovarian.
Assay [15] concerns OVCAR-4 ovarian.
Assay [16] deals with SK-OV-3 ovarian.
The test system of assay [17] is IGROV1 ovarian.
Assay [18] relates to OVCAR-3 ovarian.
The test system of assay [19] is HS 578T breast.
The test system of assay [20] is NCI/ADR-RES ovarian.

About 83,000 compounds went through this panel and 20% of them were active in at least one assay; those are over-represented in the sample as a whole.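 The endpoint reported here, percent growth, reads 100 for growth as untreated, 0 for no net growth and -100 for all cells dead.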 Unmarked numbers belong to inactive results. Calls of active or inactive are those of the source. The calls were made as follows: active = growth percent below 10; inactive = the rest.

Regarding `CC(C)CCC(=O)[C@@H](C)[C@H]1[C@@H](OC2OCC(O)C(O)C2NS(C)(=O)=O)C[C@H]2[C@@H]3CC=C4C[C@@H](O)CC[C@]4(C)[C@H]3CC[C@]12C` (stereo partly drawn), the growth in assay [1] was -36.9% (active); in assay [2], 27.7%; in assay [3], 75.2%; in assay [4] it was -16.1% (active); in assay [5], 26.1%; in [6] it was 42.1%. For the same compound, the growth in assay [7] is 24.1%; in assay [8], -58.4% (active); in assay [9], -8.84% (active); in assay [10] it was -0.0897% (active); in [11], 17%; in [12], -26.1% (active). Besides, the growth in assay [13] is 35.4%; in assay [14], 64.5%; in assay [15] it was 75.5%; in assay [16], 0.627% (active); in assay [17], 61.2%; in assay [18], 68.8%. Also, the growth is -4.14% (active) in [19] and 82.7% in [20].

For the compound `COc1ccc(NC(=O)Cn2c(=O)sc3c(-c4ccc(Cl)cc4)cc(-c4ccc(Cl)cc4)nc32)cc1`, the growth is 107% in assay [1]; 95.4% in [2]; 93.2% in assay [3]; 81.4% in [4]; 97.3% in assay [5]; 102% in [6]. The growth in assay [7] was 95.3%; in [8] it was 129%; in assay [9], 112%; in [10], 95%; in assay [11], 63.3%; in [12], 116%. For the same compound, the growth was 107% in assay [13]; 111% in [14]; 98.3% in [15]; 102% in assay [16]; 92.3% in assay [17]; 115% in assay [18]. The growth in assay [19] was 108%.

For `COc1cc(C2C(C#N)=C(N)Oc3cc4c(cc32)OCO4)cc2c1OCO2` (stereo not drawn), the growth in assay [1] was 56.6%; in assay [2], 55.7%; in assay [3], 35.2%; in assay [4], 46.3%; in [5], 72.1%; in assay [6], 35%. In addition, the growth in assay [7] is 60.8%; in assay [8], 8.65% (active); in [9], 18.2%; in assay [10], 20.3%; in assay [11], 15.3%; in assay [12] it was 31.4%. Moreover, the growth in assay [13] is 35.1%; in assay [14] it was 41.3%; in [15] it was 42.3%; in [16], -5.36% (active); in assay [17], 33.3%; in assay [18], -39.7% (active). In assay [19], the growth is 23%.

As to `COc1ncnc2[nH]cc(CN3CCN(c4ccc(F)cc4)CC3)c12`, the growth in assay [1] was 103%; in assay [2], 97.9%; in [3] it was 102%; in [4], 94.3%; in assay [5], 90.1%; in assay [6], 104%. For the same compound, the growth in assay [7] was 98.8%; in [8] it was 80%; in assay [9], 97.1%; in assay [10], 105%; in assay [11], 105%; in assay [12] it was 103%. Moreover, the growth is 100% in assay [13]; 102% in assay [14]; 115% in assay [15]; 104% in assay [16]; 102% in assay [17]; 114% in assay [18]. For the same compound, the growth in [19] is 97.5%.

As to `CCCCCCCCN=C(NCCCCCCCC)SCc1cccc2ccccc12`, the growth in assay [1] is -89.8% (active); in assay [2], -66.4% (active); in assay [3] it was -88.1% (active); in assay [4], -57.2% (active); in assay [5] it was -94.8% (active); in [6], -91.8% (active). Besides, the growth in assay [7] was -84.9% (active); in assay [8], -80.4% (active); in assay [9], -2.17% (active); in assay [10], -11% (active); in assay [11] it was -34.6% (active); in assay [12], -42.1% (active). Besides, the growth in assay [13] is -92.5% (active); in [14], -84.2% (active); in [15], -91.7% (active); in [16] it was -96.3% (active); in assay [17] it was -55.5% (active); in [18], -97.9% (active). Also, the growth in assay [19] was -55.3% (active).

For the compound `ClCc1c(Cl)c(Cl)c(Cl)c(CCl)c1Cl`, the growth in assay [1] is 87.7%; in assay [2], 101%; in [3] it was 41.5%; in assay [4] it was -21.7% (active); in [5], -73.9% (active); in [6], 8.92% (active). For the same compound, the growth in [7] is -76.4% (active); in assay [8], 89%; in assay [9] it was 3.24% (active); in assay [10], 13.3%; in [11] it was 4.07% (active); in [12], 18.4%. The growth in assay [13] is 49.5%; in [14] it was 118%; in [15], -66.2% (active); in assay [16] it was 113%; in assay [17], 4.3% (active); in [18] it was -94.5% (active). In addition, the growth in [19] was 89.3%.

Consider `COC1(OC)C2(Cl)CCC1(Cl)C(Cl)=C2Cl`, for which the growth is 95.2% in assay [1]; 104% in assay [2]; 96.8% in assay [3]; 94.6% in [4]; 119% in assay [5]; 109% in assay [6]. Further, the growth was 109% in assay [7]; 91% in [8]; 103% in assay [9]; 105% in assay [10]; 98.6% in assay [11]; 103% in assay [12]. The growth in assay [13] was 94.6%; in assay [14], 105%; in [15], 103%; in [16], 104%; in assay [17], 106%; in assay [18], 112%. Further, the growth in assay [19] is 99.9%.

On to `O=C(c1ccccc1)c1cccc(C(Br)Br)c1`, for which the growth in [1] is 74.5%; in assay [2] it was 107%; in assay [3], 89.7%; in assay [4], 74.1%; in assay [5], 78.9%; in assay [6], 91%. The growth in [7] was 78.2%; in assay [8] it was 77.2%; in assay [9], 103%; in assay [10] it was 81.5%; in assay [11], 43.8%; in assay [12], 84.4%. Moreover, the growth is 93.7% in assay [13]; 125% in assay [14]; 95.4% in [15]; 94% in assay [16]; 70.5% in [17]; 97.5% in assay [18]. For the same compound, in assay [19], the growth was 94.5%.
